Source: PubChem BioAssay (National Center for Advancing Translational Sciences (NCATS))
Compounds with a hit are over-represented: about 3.4% of the library has one in this group of screens.
AmpC inh no detg = AmpC beta-lactamase inhibition without detergent; AmpC nitrocefin hydrolysis, absorbance 480 nm, 0.0001% Triton; actives 0.52% (n = 330,000); Potency, µM (highest dose often 57.1 µM), without a hit: top-dose activity change, negative = inhibition, usual class: inhibitors; AID 485341; P00811;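 also: plate controls were no compound for no effect and no enzyme for full effect; nearly all actives have a fitted effect of over 20% in size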
Target sequence (P00811 whole entry, looked up): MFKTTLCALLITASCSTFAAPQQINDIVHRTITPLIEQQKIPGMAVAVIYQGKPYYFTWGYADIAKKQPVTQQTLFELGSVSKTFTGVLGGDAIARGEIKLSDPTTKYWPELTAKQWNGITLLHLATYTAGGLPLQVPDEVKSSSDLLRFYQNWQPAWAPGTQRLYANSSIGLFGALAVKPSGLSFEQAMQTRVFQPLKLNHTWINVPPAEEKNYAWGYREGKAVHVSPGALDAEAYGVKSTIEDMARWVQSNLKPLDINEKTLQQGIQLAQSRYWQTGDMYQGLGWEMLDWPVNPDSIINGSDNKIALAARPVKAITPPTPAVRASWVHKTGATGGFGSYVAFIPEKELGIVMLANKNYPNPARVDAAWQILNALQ
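20 mM phosphate pH 7.0 + 0.01% (detergent screen) or 0.0001% Triton X-100; 5.3 nM AmpC reagent; cpd preinc 15 min RT; nitrocefin (800 uM stock) to start; A480 q20 s × 4 min; Activity was normalised to no-enzyme and no-compound control wells.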
Sm TGR inh = blocks Schistosoma mansoni thioredoxin glutathione reductase | Q962Y6 | purified TGR, DTNB reduction, TNB absorbance 405 nm | Potency, µM (series often up to 114 µM), for the others: top-dose activity change, negative = inhibition, usual class: inhibitors | actives 3% (n = 360,000); also: nearly all actives have a fitted effect of over 60% in size
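First, TGR (20 nM dispensed) and NADPH were mixed with compound. Second, a 15 min room-temperature incubation followed. Third, further NADPH and then DTNB were added to start the reaction. Finally, TNB absorbance was monitored kinetically.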
RE007 growth inh = less growth of the S. pombe RE007 Vpr strain; AID 651644; S. pombe RE007 Vpr strain, BacTiter-Glo ATP luminescence, 24 h; Potency, µM (series often up to 92.2 µM), for the others: at the top dose activity change, negative = less growth, actives largely listed as inhibitors; actives 0.21% (n = 360,000); active = well fitted falling curve with a large enough effect; inconclusive = small, poorly fitted or top-dose-only effect; inactive = no such curve, though single readings can be large or run the other way; also: nearly all actives have a fitted effect of over 50% in size
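Fission yeast RE007 carrying one integrated HIV-1 vpr copy, seeded at OD 0.01 in PMG+AL medium with 23 nL pinned compound. Grown 24 h at 30 degrees; viability read by BacTiter-Glo luminescence after 5 min.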
AmpC inh detg = AmpC beta-lactamase inhibition with detergent present; AmpC hydrolysis of nitrocefin, absorbance 480 nm, 0.01% Triton; AID 485294; actives 0.041% (n = 370,000); Potency, µM (highest dose often 114 µM), for the others: at the top dose activity change, negative = inhibition, hits mostly inhibitors;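 also: 0% = no-compound wells and -100% = no-enzyme wells; nearly all actives have a fitted effect of over 25% in size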
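AmpC (5.3 nM in the dispensed reagent) in 20 mM phosphate pH 7.0 with 0.01% (detergent screen) or 0.0001% Triton X-100 was preincubated with compounds for 15 min at room temperature. Nitrocefin was then added from an 800 uM solution, and hydrolysis was followed at 480 nm.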
FBPA Giardia inh = Giardia lamblia aldolase inhibition; A8B2U2; purified Giardia FBPA; Potency, µM (titrated, usually from 59.6 µM), for the others: at the top dose activity, negative = inhibition, hits mostly inhibitors; actives 0.71% (n = 290,000); also: nearly all actives have a fitted effect of over 55% in size
Target sequence (A8B2U2 whole entry, looked up): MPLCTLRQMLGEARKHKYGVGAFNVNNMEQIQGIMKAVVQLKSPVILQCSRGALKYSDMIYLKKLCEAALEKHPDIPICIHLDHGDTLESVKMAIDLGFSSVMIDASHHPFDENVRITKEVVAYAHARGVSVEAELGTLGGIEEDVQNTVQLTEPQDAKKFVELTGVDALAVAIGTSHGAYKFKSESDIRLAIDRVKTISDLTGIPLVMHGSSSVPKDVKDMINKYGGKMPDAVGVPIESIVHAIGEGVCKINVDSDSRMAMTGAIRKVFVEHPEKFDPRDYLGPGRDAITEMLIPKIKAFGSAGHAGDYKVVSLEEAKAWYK
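40 nM FBPA preincubated 10 min at RT with compound (up to 57.5 uM final), then substrate plus GAPDH/TPI/NAD/arsenate coupling and diaphorase/resazurin added. Fluorescence read after 20 min at RT, 525/598 nm.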
An asterisk follows results filed as active; ? = inconclusive; . = no result shown; [ ] = dose if it differs, or a comment. Unless noted, calls follow the shape of the dose curve; as a rule, active = well fitted curve in the direction sought with a large enough effect; inconclusive = small, poorly fitted or top-dose-only effect, or another doubt; inactive = no such curve, though single readings can be large; an effect the other way counts as inactive or inconclusive. Unless noted, % is scaled to controls: 0 for no effect and ±100 for the full control effect; potency is read from the fitted curve at half-maximal effect.

SMILES | AmpC inh no detg | Sm TGR inh | RE007 growth inh | AmpC inh detg | FBPA Giardia inh
CCC1S/C(=N/N=C/c2ccco2)N(Cc2ccccc2)C1=O (centres undefined) | -53.3% | 20µM* | 4.1% | -5.8% | 0.9%
CCOC(=O)CSc1nnc(-c2c[nH]c3ccccc23)n1CC | -7.0% | -1.7% | -3.2% | -1.3% | -1.8%
CC(=O)c1cc(-c2ccccc2)n(CC(=O)Nc2cccc(C)c2)c1C | 14.1µM* | 7.7% | 10.4% | ? | 1.0%
Cc1ccc(-c2cc(C(=O)Nc3nccs3)c3ccccc3n2)o1 | -18.1% | 7.08µM* | ? | -6.3% | -9.4%
CCN(CC)S(=O)(=O)c1ccc(S(=O)(=O)N2CCCC2)cc1 | 0.8% | 13.3% | -4.0% | 1.4% | -1.8%
c1cc(CNc2ccc(N3CCOCC3)cc2)ccn1 | 15.1% | -3.7% | 0.1% | -0.9% | ?
COc1ccc(O)c(-c2cc(-c3cccc(Br)c3)n[nH]2)c1 | 2.24µM* | 1.7%[11.4 µM] | ? | -9.2% | 1.3%
Cc1ccc(CNC(=O)CN(C)S(=O)(=O)c2cnc[nH]2)cc1 | -13.5% | 4.6% | -13.3% | -5.2% | 0.4%
CC(C)C(=O)Nc1ccc(C(=O)NNC(=O)c2ccco2)cc1 | 1.5% | -7.7% | 3.3% | -9.0% | 11.6%
O=C(Nc1nccs1)C(Cl)(Cl)Cl | -18.9% | -4.7% | 16.3% | 4.8% | 0.8%
Cc1ccc2ccc(C(Nc3cccc(C(F)(F)F)c3)c3cccnc3)c(O)c2n1 (centres undefined) | 2.3% | 2.24µM* | -0.8% | -5.2% | -1.3%
CC1=CC(=NOC(=O)c2cccc([N+](=O)[O-])c2)C=C(C)C1=O | -10.4% | 2.82µM* | -2.9% | -5.9% | ?
Cc1ccc(NS(=O)(=O)c2ccc(C(=O)N3CCCC(C(F)(F)F)C3)cc2)cc1 (centres undefined) | 35.5µM* | 2.1% | -15.7% | ? | .
Cc1ccc(S(=O)(=O)CCC(=O)Nc2cccc(Cl)c2)cc1 | -18.5% | -28.0% | 1.7% | -0.1% | -11.9%
CC1CCN(CC(=O)c2ccccc2Cl)CC1 | -25.5% | -1.4% | -1.1% | -0.1% | 2.4%
Nc1ccc2c3c(cccc13)CC2 | -19.1% | -2.3% | -3.3% | -7.8% | -26.7%
CCOc1cccc(-c2cc(C(=O)Nc3ccon3)c3ccccc3n2)c1 | 17.8µM* | -4.5% | -5.1% | -1.5% | -7.8%
O=C(CSc1nnc(Cc2cccs2)n1Cc1ccco1)Nc1ccc(Br)cc1 | -27.9% | 20µM* | 4.8% | -10.0% | 0.3%
O=C(O)CCc1ccc(-c2ccccc2)o1 | -23.9% | 1.41µM* | ? | ? | -1.3%
Cc1ccc(C(=O)O/N=C(\N)c2cccc([N+](=O)[O-])c2)cc1 | -22.8% | 0.0% | 5.3% | -10.0% | -9.2%
CCCOc1ccc(C(=O)NNC(=S)NC(=O)c2cc(-c3ccccc3)nc3ccccc23)cc1 | 4.47µM* | 9.2% | 21.6% | -12.7% | ?
O=C(COC(=O)c1cc(=O)[nH]c2ccccc12)Nc1nccs1 | -28.4% | -0.2% | -0.1% | 6.3% | -0.7%
C/C(=N/NC(=O)CNC(=O)c1ccccn1)c1cccc([N+](=O)[O-])c1 | -23.8% | 20µM* | 10.9% | -8.3% | -7.0%
O=C(CSc1nnc(Cc2cccs2)n1Cc1ccco1)Nc1ccc(Cl)cc1Cl | -29.7% | ? | -7.1% | ? | 13.6%
Nn1c(SCC(=O)Nc2cc(C(F)(F)F)ccc2Cl)nncc1=O | -5.9% | 2.2% | 18.2% | -4.2% | ?
SMILES | AmpC inh no detg | Sm TGR inh | RE007 growth inh | AmpC inh detg | FBPA Giardia inh
COc1ccc(-c2sc3cc(OC)c(OC)cc3c2C#CC2(O)CCCCC2)cc1 | 45.2% | 8.91µM* | -9.2% | 4.1% | .
CN(C)S(=O)(=O)c1cccc(C(=O)C2=C3SC=C(c4ccccc4)N3CC2)c1 | -14.5% | 4.47µM* | 0.4% | ? | 5.3%
CN(C)c1cc[nH]c(=O)c1C#N | -15.9% | -10.1% | -2.7% | ? | 2.1%
S=C(c1ccc(-c2ccc(Br)cc2)o1)N1CCOCC1 | -17.5% | -5.8% | 13.4% | 2.1% | -6.4%
O=c1[nH]c(=S)n(C2CC2)c(O)c1C=Nc1cccc(C(F)(F)F)c1 | -25.2% | -8.3% | -17.8% | -4.3% | -6.6%
Cc1ccc(/C=[N+](\[O-])c2ccc(N(C)C)cc2)c2nsnc12 | -7.5% | 28.2µM* | 3.98µM* | -11.8% | ?
O=C(CCS(=O)(=O)c1ccccc1)Nc1ncc([N+](=O)[O-])s1 | -3.2% | 44.7µM* | -7.3% | ? | 7.0%
CN(C)[C@@H]1C(=O)C(C(N)=O)=C(O)[C@@]2(O)C(=O)C3=C(O)c4c(O)cccc4[C@@](C)(O)[C@H]3[C@H](O)[C@@H]12 | -23.1% | 8.91µM* | 9.2%[18.4 µM] | ? | 4.46µM*
O=C1/C(=C\Nc2ccc(Cl)cc2)CCN1c1ncccn1 | -49.0% | 15.8µM* | -7.2% | -2.1% | -29.0%
O=C(CN1C(=O)NC2(CCCC2)C1=O)c1ccc(Cl)s1 | -22.1% | -7.1% | 0.1% | ? | .
O=C1NC(=O)N(c2ccccc2)C(=O)/C1=C/c1coc2ccc(O)cc2c1=O | -24.9% | 0.0% | 22.9% | -13.5% | -0.8%
CCC(C)(C)NC(=O)C(c1ccc(C)cc1)N(CC1CCCO1)C(=O)c1csnn1 (centres undefined) | 37.6% | -15.1% | 0.0% | -14.4% | -0.4%
N#CC(C#N)=C1C(=O)N(CCN2CCOCC2)c2ccccc21 | 2.3% | 3.55µM* | 59.2% | -3.6% | ?
O=C(Oc1cc(=O)oc2c1c(=O)n1c3c(cccc23)CC1)c1ccccc1 | -10.4% | 10µM* | ? | 1.0% | -24.5%
Cc1cccc(NC(=O)CCC(=O)N/N=C/c2cccnc2)c1 | 95.9% | 42.1% | -6.7% | 6.5% | .
Cn1c2ccccc2c2c(C(=O)NCc3ccco3)cn(C3CCCCC3)c(=O)c21 | 4.1% | 79.4µM* | 9.2% | -11.7% | -22.4%
Cc1ccccc1CNC(=O)c1ccc(NC(=O)c2nsc3ccccc23)cc1 | . | 25.1µM* | . | -7.5% | .
Cc1nc2sccn2c(=O)c1S(=O)(=O)NCC1CCN(Cc2ccc(Cl)cc2)CC1 | . | . | 11.0% | . | .
O=c1c(-c2ccc3c(c2)OCCO3)coc2cc(O)cc(O)c12 | -11.5% | 2.8% | -18.6% | 7.9% | 0.3%
Cc1ccc(SCc2[nH]nc3c2C2(CCSCC2)C(C#N)=C(N)O3)cc1 | 28.2µM* | -8.6% | -1.6% | -4.5% | -1.3%
COCCCNC(=O)c1cccc(S(=O)(=O)N2CC3(C)CC2CC(C)(C)C3)c1 (centres undefined) | 95.3% | -2.0% | 2.3% | ? | .
O=C(Nc1ccccc1)C1CC=CCC1C(=O)OCC1CCCO1 (centres undefined) | -15.6% | 15.7% | 12.3% | 8.2% | -15.3%
COCCN(C(=O)CCl)C(C(=O)NC1CCCCC1)c1ccccc1C (centres undefined) | -15.5% | 3.55µM* | -17.8% | -1.3% | 3.4%
C=CCN1C(=O)C(Cc2ccc(Br)cc2)S/C1=N\N=C\c1ccco1 (centres undefined) | -29.3% | ? | 11.5% | -12.1% | 1.4%
CCOC(=O)C(=Cc1ccc(F)cc1)C(=O)OCC | -10.2% | 15.8µM* | . | -7.1% | ?
